In all, about 63,000 compounds went through this assay and about 1,100 (1.7%) were called active. This excerpt belongs to a sample that is enriched for actives. Measured potencies and affinities stand elsewhere. Values without a mark were called inactive.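 Rule for the calls: active = compounds whose percent cytotoxicity in the single-dose primary screen, scaled between solvent and toxic-drug controls, exceeds 50; inactive = the rest.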
test: cytotoxicity in KRAS-transformed pancreatic duct cells, primary screen, cell-based, fluorescence, HTS (AID 431); details: HPDE-C7K KRASV12 cells, Alamar Blue viability, 48 h; at 10 µM; stronger effect = higher value;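 note: 0% = DMSO solvent wells and 100% = doxorubicin-treated wells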

In order of rising cytotoxicity:
1. CC1SC2(CN3CCC2CC3)NC1=O (centres undefined)  -32%
2. COC(=O)C(O)(c1ccc2c(c1)CCCN2)C(F)(F)F (centres undefined)  -24.5%
3. O=P(C(c1ccc2c(c1)OCO2)N1CCOCC1)(N1CCOCC1)N1CCOCC1 (centres undefined)  -15.1%
4. CCc1nc2ccccc2c(=O)n1-c1cccc(OC)c1  -14%
5. CCOC(=O)c1c(N)n(Cc2ccco2)c2nc3ccccc3nc12  -13.8%
6. CN=C(SCc1cc2c(cc1Cl)OCO2)c1c(O)n(C)c(=O)n(C)c1=O  -13.4%
7. Cn1c(O)c(C=NCCOc2ccc(Cl)cc2)c(=O)n(C)c1=O  -12.3%
8. O=P1(NC2CCCC2)COc2ccccc2OC1  -11.9%
9. CCOc1ccc(C2SCC(=O)Nc3c2c(=O)[nH]n3C2CCCCCC2)cc1 (centres undefined)  -11.1%
10. O=C(c1csc2c1CCCCC2)N1CCC2(CC1)OCCO2  -9.8%
11. CCCCn1c(N)c(C(=O)NCCN2CCOCC2)c2nc3ccccc3nc21  -9.3%
12. COCCOC(=O)c1c(N)n(Cc2ccc(OC)cc2)c2nc3ccccc3nc12  -9.2%
13. Cc1ccc(CN2CC3CC(C2)c2cccc(=O)n2C3)cc1 (centres undefined)  -9.1%
14. CC(C)OC(=O)c1c(N)n(Cc2ccco2)c2nc3ccccc3nc12  -9%
15. NCCc1c[nH]c2ccc(F)cc12  -7.8%
16. O=P(OCC(F)(F)C(F)F)(N1CCOCC1)N1CCOCC1  -6.6%
17. C=CCN1C(=O)C2(C(C(=O)OCC)=C(N)Oc3ccccc32)C2=C1CCCC2=O (centres undefined)  -6.6%
18. COc1ccc(-n2c(SC)nc3ccccc3c2=O)cc1  -4.7%
19. CC(C)[C@H]1C(=O)N2CCC[C@H]2[C@]2(O)O[C@](NC(=O)[C@@H]3C=C4c5cccc6[nH]cc(c56)C[C@H]4N(C)C3)(C(C)C)C(=O)N12  -1.3%
20. COc1ccc(C2SCC(=O)Nc3c2c(=O)[nH]n3C2CCCCC2)cc1 (centres undefined)  -1.2%
21. CCOc1ccc(-n2c(CC)nc3ccccc3c2=O)cc1  1.5%
22. CCOC(=O)c1c(N)n(CCN2CCCCC2)c2nc3ccccc3nc12  1.7%
23. Cc1ccc2c(c1)C(c1ccccc1)NCC(=O)N2 (centres undefined)  2.7%
24. COc1ccc(Cn2c(N)c(C(=O)NCc3ccco3)c3nc4ccccc4nc32)cc1OC  3.1%
25. C=CCn1c(O)c(C(C)=NCCN2CCOCC2)c(=O)[nH]c1=O  3.7%
26. CSC(=Nc1ccccc1)c1c(O)n(C)c(=O)n(C)c1=O  5.2%
27. CCCCCn1c(N)c(C(=O)NCCN2CCOCC2)c2nc3ccccc3nc21  6.4%
28. CCOC(=O)c1cccc([P+](=O)O)c1  7.5%
29. CCCNS(=O)(=O)c1ccc(OCC(=O)N2CCN(Cc3ccccc3)CC2)cc1  8%
30. Cc1ccc2c(c1)CC1(CN2C)C(=O)NC(=O)N(c2ccccc2C)C1=O (centres undefined)  8.7%
31. Cc1nc2c(-c3ccc(F)cc3)c(C)nn2c(C)c1CCC(=O)N1CCC2(CC1)OCCO2  9.4%
32. O=C(C(Cc1ccccc1)NS(=O)(=O)c1ccc(F)cc1)N1CCC2(CC1)OCCO2 (centres undefined)  10.2%
33. CN(C)CCc1nc2ccccc2c(=O)n1-c1ccccc1  11.7%
34. Cc1ccc(S(=O)(=O)N2CN3CCN(C3)C2)cc1  11.8%
35. Cc1ccc(CN2CCN(C)CC2)c(C)c1  14.3%
36. COCCOC(=O)c1c(N)n(Cc2ccco2)c2nc3ccccc3nc12  15.2%
37. O=c1c2ccccc2nc(-c2cccs2)n1-c1cnccn1  15.2%
38. COc1ccc2[nH]cc(CCN(C)C)c2c1  19.9%
39. Nc1c(C(=O)NCCN2CCOCC2)c2nc3ccccc3nc2n1Cc1ccco1  20.7%
40. CCC(=NCCC1=CCCCC1)c1c(O)[nH]c(=O)[nH]c1=O  22.3%
41. CC(C)CCOC(=O)c1c(N)n(CC2CCCO2)c2nc3ccccc3nc12 (centres undefined)  26.1%
42. CC(C)[C@@]1(NC(=O)[C@@H]2C=C3c4cccc5[nH]cc(c45)C[C@H]3N(C)C2)O[C@@]2(O)[C@@H]3CCCN3C(=O)[C@H](Cc3ccccc3)N2C1=O  29.5%
43. CCc1nc(N2CCNCC2)c(C#N)c2c1CSC(C)(C)C2  31.9%
44. CCCCn1c(N)c(C(=O)OCC2CCCO2)c2nc3ccccc3nc21 (centres undefined)  34.2%
45. CC(=NCc1ccc(F)cc1)c1c(O)n(C)c(=O)n(C)c1=O  37.8%
46. CCCCNC(=O)c1c(N)n(CCCOC)c2nc3ccccc3nc12  47.2%

In the case of `CCCCCCn1c(N)c(C(=O)NCCN2CCOCC2)c2nc3ccccc3nc21`, the cytotoxicity is reported as 86.3% (active).
In the case of `COc1ccc(CCNC(=O)c2c(N)n(CCN3CCOCC3)c3nc4ccccc4nc23)cc1`, the cytotoxicity is reported as 76.9% (active).
In the case of `CCCCc1ccc2[nH]cc(CCN)c2c1`, the cytotoxicity is reported as 89.6% (active).
For `Nc1c(C(=O)NCc2ccco2)c2nc3ccccc3nc2n1Cc1ccc(F)cc1`, the cytotoxicity was 95.8% (active).
With `COc1ccc(Cn2c(N)c(C(=O)NCc3ccco3)c3nc4ccccc4nc32)cc1` the cytotoxicity was 75.2% (active).
For `CC(C)(C)OC(=O)c1c(N)n(Cc2ccco2)c2nc3ccccc3nc12`, the cytotoxicity was 56.1% (active).
With `O=c1c2ccccc2nc(CSc2ncnc3nc[nH]c23)n1-c1ccccc1` the cytotoxicity was 64.8% (active).
In the case of `CC(C)CCn1c(N)c(C(=O)OCC2CCCO2)c2nc3ccccc3nc21` (centres undefined), the cytotoxicity is reported as 51.5% (active).
For `CC(C)[C@@]1(NC(=O)[C@@H]2C[C@@H]3c4cccc5[nH]cc(c45)C[C@H]3N(C)C2)O[C@@]2(O)[C@@H]3CCCN3C(=O)[C@H](Cc3ccccc3)N2C1=O`, the cytotoxicity was 77.9% (active).
For `CCn1nc(-c2cccs2)nc2c(=O)n(C)c(=O)nc1-2`, the cytotoxicity was 127% (active).
In the case of `CCn1nc(-c2ccccc2)nc2c(=O)n(C)c(=O)nc1-2`, the cytotoxicity is reported as 123% (active).
In the case of `COc1ccc(C2SCC(=O)Nc3c2c(=O)[nH]n3C2CCCCCC2)cc1` (centres undefined), the cytotoxicity is reported as 80.4% (active).
With `CCCCc1nc(N2CCNCC2)c(C#N)c2c1CSC(C)(C)C2` the cytotoxicity was 71.5% (active).
